The record followed here is the supplement of paper PMC11417369.

Whole data set: some 25,000 sequences, median “ln(normalized median fluorescence intensity)” near 9.7, cut for the highest 2% near 11. For the sample, the highest values were picked, then their nearest neighbours and some sequences at random.

The test system of this assay is PfAP2-HC AP2 domain (GST-tagged). Kind of assay: gcPBM binding intensity (ln(normalized median fluorescence intensity)); higher = stronger DNA binding. Summed up: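 GST-tagged P. falciparum DNA-binding domains, expressed in E. coli (about 25 μg on average), were applied for 1 h to an Agilent 4 × 180k array of primer-extended double-stranded 36-bp intergenic genomic probes plus negative controls. The binding buffer was 1× PBS with 1% milk, 0.2 mg/ml BSA, 0.5% salmon testes DNA and 0.03% Triton X-100. Bound protein was detected with Alexa488 anti-GST antibody and scanned at 488 nm. Binding intensity is the highest Masliner-normalised natural-log median intensity across replicate spots of either probe orientation.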
Consider “GAATACACCACGCACACACACTTGAGAAAAAATAAA [CACACA_site7747]”, for which the “gcPBM binding intensity (ln)” value stood at 10.3.

Take “TTTATTAGTAATTATACACACATATAAAATGAATAA [CACACA_site6754]”: the “gcPBM binding intensity (ln)” value is 9.67.

“TATAAAAAAATAATAAAATAATAAAATATATAAATA [TGCATGCA_negctrl_site394]”: the “gcPBM binding intensity (ln)” value was determined as 9.6.

Regarding “AACTTGTATTTATACACACACACACTAGCTTTTTTT [CACACA_site5132]”, the “gcPBM binding intensity (ln)” value turned out to be 10.4.

On to “TAAATCCGCAGGCACACACACATATTAATAAAAAAA [CACACA_site3991]”, for which the “gcPBM binding intensity (ln)” value came out at 10.8.

Turning to “TTCAATTTTTTATGAACACACAAAAAAAAAAAAAAA [CACACA_site2533]”, the “gcPBM binding intensity (ln)” value was 9.23.

For the sequence AAATTATATACCACAGTGCAAAAGGCAGGTATACGT, the “gcPBM binding intensity (ln)” value turned out to be 9.91.

Turning to “TTGGCATACGGACACACACACACACCCAGACATATA [CACACA_site4492]”, the “gcPBM binding intensity (ln)” value was found to be 10.4.

For the sequence “AAGAAAAACTTTACGTGTACCAAACATCCTGCCAAC [XGTACX_site598]”, the “gcPBM binding intensity (ln)” value turned out to be 9.91.

On to “AACCACAGACATATAACACACATATACAATATATAT [CACACA_site5142]”, for which the “gcPBM binding intensity (ln)” value is 10.4.

As for “AAGTAAAATAAGTATACACACATAAATATATATATA [CACACA_site685]”, the “gcPBM binding intensity (ln)” value is 10.1.

For the sequence “TATTATTTGAGTAGTTGTACTCATTAATATATAAAA [XGTACX_site3468]”, the “gcPBM binding intensity (ln)” value was found to be 9.35.

With “AAAAAAAAAAAAAACACACACATACAGACAAAAATG [CACACA_site83]”, the “gcPBM binding intensity (ln)” value is 11.5.

As for “ACTTTTTAATATTTTAGTACACAGTAATTCTTACTA [XGTACX_site1425]”, the “gcPBM binding intensity (ln)” value came to 9.75.

Turning to “AATATAAAAATGTTTACACACACACCGAAATATATT [CACACA_site8800]”, the “gcPBM binding intensity (ln)” value was 11.2.

On to “TTGTAGGAATTTATTTTGACTGATAATTAATACGTT [GTGCAC_negctrl_site46]”, for which the “gcPBM binding intensity (ln)” value came out at 9.47.

Regarding “TACATACACAGACACACACACATATATATATATATA [CACACA_site3557]”, the “gcPBM binding intensity (ln)” value came out at 10.9.

Regarding “AAAAAAAAAAAAAATACACACACATAAAAAAAAAAA [CACACA_site8555]”, the “gcPBM binding intensity (ln)” value came to 10.9.

On to “TATATAACATAATATACACACATTATGTGCGTAATT [CACACA_site4073]”, for which the “gcPBM binding intensity (ln)” value is 9.75.

Take “ACAAAATAAAAACACACACACAAACACAAAAAAATA [CACACA_site3390]”: the “gcPBM binding intensity (ln)” value was determined as 11.4.

Turning to “TAATAAAATAATATCACACATATTTATATATATTAT [CACACA_site5814]”, the “gcPBM binding intensity (ln)” value is 9.61.

For the sequence “TTATATATTTTTATGTGTACTTATATATATATATAT [XGTACX_site6211]”, the “gcPBM binding intensity (ln)” value is 9.77.

For the sequence “GACACCCATAAATATACACACGCACAACACAAAATA [CACACA_site8944]”, the “gcPBM binding intensity (ln)” value stood at 9.98.

Turning to “GTATTTTTAAATGACACACACATATATATATATATA [CACACA_site1662]”, the “gcPBM binding intensity (ln)” value was 10.1.

On to “TTTTAAAAATCTATATGTACACAATACGTCTATAAA [XGTACX_site5787]”, for which the “gcPBM binding intensity (ln)” value amounted to 9.54.

As for “TATTAATTAAACCATACACACATAATTTTTTTATAA [CACACA_site843]”, the “gcPBM binding intensity (ln)” value was determined as 9.85.

Regarding “TAAATACAGAAACACACACACAAATATATACATACA [CACACA_site2880]”, the “gcPBM binding intensity (ln)” value was 10.5.

Turning to “TTACGAATAAAACAGTGTACATTGAATTTCTATGAG [XGTACX_site4771]”, the “gcPBM binding intensity (ln)” value was 9.51.

Turning to “AAGGATCACGCACAAACACACATATTTATATTTATA [CACACA_site6405]”, the “gcPBM binding intensity (ln)” value was 9.95.

With “CATATACATACACATACACACATACACCCATACACA [CACACA_site8514]”, the “gcPBM binding intensity (ln)” value turned out to be 10.2.

Consider “AACTTGTATATATACACACACACACTATCTTTTTTT [CACACA_site8601]”, for which the “gcPBM binding intensity (ln)” value came out at 10.9.

Regarding “ATAATCCTGAAACACACACACACACCCATAAATAAA [CACACA_site481]”, the “gcPBM binding intensity (ln)” value is 11.1.

As for “AATAAATATATGTACACACACAAATATATACATATC [CACACA_site1903]”, the “gcPBM binding intensity (ln)” value stood at 10.2.

In the case of “CACCCACACCAACACACACACATATATAATATATAT [CACACA_site595]”, the “gcPBM binding intensity (ln)” value was 10.6.

Take “ATTGTCAAAACACGCACACACATATACATAATAACA [CACACA_site1742]”: the “gcPBM binding intensity (ln)” value is 11.1.

For “AGACAGCGCACAAACACACAAACACCCACCCACATA [CACACA_site451]”, the “gcPBM binding intensity (ln)” value was determined as 11.3.

For the sequence “AGCACCCACCAACACACACACACACCCACCCACCCA [CACACA_site8011]”, the “gcPBM binding intensity (ln)” value is 11.2.

For the sequence “CTTATATTTAGACACACACACAATAAAATGAAAAAA [CACACA_site1031]”, the “gcPBM binding intensity (ln)” value worked out at 10.3.

Regarding “ATATATATATATATTTATTCATATATTTTTTGTCTT [TGCATGCA_negctrl_site58]”, the “gcPBM binding intensity (ln)” value came out at 9.52.

For the sequence “GTAAAAATAAAAACTGGTACACAAGTTGTTATAAAA [XGTACX_site502]”, the “gcPBM binding intensity (ln)” value is 9.76.

For “TAATTTTTTTTTTTTTTTCATTCTTTTCCTTTGATT [CACACA_negctrl_site1365]”, the “gcPBM binding intensity (ln)” value stood at 9.22.

Turning to “AACACGCGCAGACACACACACACACCCACATATATA [CACACA_site2205]”, the “gcPBM binding intensity (ln)” value stood at 10.6.

As to AAAATAATTTTATAGTTGCACTATATCGTATACAAT, the “gcPBM binding intensity (ln)” value is 9.71.

As to “TATATTATTTATAGTAGTACATAAAATATAAATATT [XGTACX_site4417]”, the “gcPBM binding intensity (ln)” value was 9.48.

Take “TGAATATTTACTTTAGCACACAATTTGTATTTGATT [CACACA_site960]”: the “gcPBM binding intensity (ln)” value is 9.86.
